# Measured values published in PubChem BioAssay (NCI).
# Compounds without any hit were thinned out: in the full panel of roughly 83,000, 20% have a hit.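 Cells were grown in 96-well plates and exposed to the test compound at a single concentration for 48 hours; results are reported as percent growth, with values below 10 considered active.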 Values without a mark were called inactive. Activity calls are given as the source filed them.
# System: SK-MEL-5 melanoma
# Assay: NCI-60 one-dose screen, 48 h (100 = growth as untreated, 0 = no growth, -100 = all killed)
# Details: 10 µM
row,SMILES,growth
1,COCCCC/C(=N\OCCN)c1ccc(C(F)(F)F)cc1,99.6%
2,Cc1ccccc1N=C(c1ccccc1)C1C(=O)c2ccccc2C1=O,-0.209% (active)
3,O=C(O)C(c1ccccc1)C(O)c1ccccc1 (stereo not drawn),94%
4,CC(C)(C)c1cc(O)c(C(C)(C)C)cc1O,67.8%
5,O=C(CCNNC(=O)c1ccncc1)NCc1ccccc1,89%
6,CCCNc1ccc(C2=NCCCN2)cc1,97.5%
7,O=[N+]([O-])c1ccc(O)c(S(=O)(=O)O)c1,121%
8,O=C(O)c1cccc([N+](=O)[O-])c1O,105%
9,C/C=C/CC(C)C(O)C1C(=O)NC(CC)C(=O)N(C)CC(=O)N(C)C(CC(C)C)C(=O)NC(C(C)C)C(=O)N(C)C(CC(C)C)C(=O)NC(C)C(=O)NC(C)C(=O)N(C)C(CC(C)C)C(=O)N(C)C(CC(C)C)C(=O)N(C)C(C(C)C)C(=O)N1C (stereo not drawn),2.67% (active)
10,O=[N+]([O-])c1ccc(N=Nc2ccccc2)cc1,99%
11,O=C(CC(=O)c1ccccc1O)c1ccccc1,77.6%
12,CCn1c(=O)n(C)c2c(=O)n(C)c(=O)n(C)c21,103%
13,CCCCCCCCCCCCCCCCC1CC(=O)OC1=O (stereo not drawn),103%
14,O=C1c2ccccc2C(=O)N1OCc1ccccc1,110%
15,C[C@@H](c1ccccc1)[C@@H](C(=O)O)c1ccccc1,98.2%
16,CC(=O)C1CCCCC1,99.9%
17,Nc1ccc(CC(=O)O)c(N)c1,99.2%
18,CN(C)c1ccc(CNC(C(=O)c2ccccc2)c2ccccc2)cc1 (stereo not drawn),56.2%
19,CC(C)COC(=O)COC(=O)OCCOCCOC(=O)OCC(=O)OCC(C)C,101%

row,SMILES,growth
1,S=C(Nc1ccccc1)N1CCCCC1,97%
2,O=C(O)CCCc1ccccc1,108%
3,COc1cc(OC)c2ccc(=O)oc2c1,107%
4,Cc1cc(=O)[nH]c(NN=C2CCCC2)n1,115%
5,Nc1ccc(C(=O)c2ccc(N)c(Br)c2)cc1Br,8.91% (active)
6,CCCC(=O)c1cc(C)ccc1OC,104%
7,Nc1ccc(NC(=O)c2cccc(N)c2)cc1,103%
8,O=C(N/N=C/c1ccccc1O)Nc1nn[nH]n1,99.3%
9,CCOC(=O)/C(C#N)=C/c1cccc(C)c1,101%
10,c1ccc(/C(=N\N=C(/c2ccccc2)c2cccs2)c2cccs2)cc1,101%
11,Nc1ccccc1C(=O)Nc1ccc(Cl)cc1Cl,107%
12,CC1=CC(=O)c2ccccc2C1=O,103%
13,COC(=O)Nc1nc2ccc(C(=O)c3cccs3)cc2[nH]1,-21.1% (active)
14,CCOC(=O)C(C#N)Cc1ccccc1 (stereo not drawn),117%
15,Cc1nc2ccccc2c2nnc(SCC(=O)N(Cc3ccccc3)c3ccccc3)n12,45.1%
16,CC1=C(/C=C/C(C)=C/C=C/C(C)=C/CO)C(C)(C)CCC1,107%
17,CC(=O)Nc1cccc(Cl)c1C,102%
18,COc1cc([C@@H]2c3cc4c(cc3[C@H](O)[C@H]3COC(=O)[C@H]23)OCO4)cc(OC)c1OC,-25% (active)
19,CC1CCC(C(=O)O)N1 (stereo not drawn),102%
